Among the data in PubChem BioAssay (NCI) are growth inhibition values, retold here.

About 79,000 compounds went through this panel and 15% of them were active in at least one assay; those are over-represented in the sample as a whole. Values without a mark were called inactive. The source made the active and inactive calls. Rule as the data show it: active = growth inhibition above about 70%; inactive = the rest.

Assay [1] in a line: NCI Yeast Anticancer Drug Screen. Data for the rad50 strain (AID 155).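 Also: 0% = growth of vehicle-only cultures of the same strain.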 The settings on record: S. cerevisiae rad50 strain growth inhibition, hits give high values. A digest of the protocol: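 Compounds were tested on a yeast strain with an engineered DNA damage repair alteration; the reported value is growth inhibition normalised to vehicle treatment.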
Assay [2] in a line: NCI Yeast Anticancer Drug Screen. Data for the mec2-1 strain (AID 157). The settings on record: S. cerevisiae mec2-1 strain, hits give high values. A digest of the protocol: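 Compounds were applied to mec2-1 yeast cells. Their growth was then compared with that of vehicle-treated cultures to give growth inhibition.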
Assay [3] can be described thus: NCI Yeast Anticancer Drug Screen. Data for the sgs1 mgt1 strain (AID 161).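 Also: 0% = growth of cultures given vehicle only.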 Particulars: S. cerevisiae sgs1 mgt1 strain, hits give high values. A digest of the protocol: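 Percent growth inhibition was derived by comparing compound-exposed mutant yeast with vehicle-exposed cultures. The strain carries alterations in DNA damage repair.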
Assay [4] in a line: NCI Yeast Anticancer Drug Screen. Data for the cln2 rad14 strain (AID 165).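 Also: 0% = growth equal to vehicle treated cultures.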 Particulars: S. cerevisiae cln2 rad14 strain, hits give high values. A digest of the protocol:
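Strain: cln2 rad14 yeast, altered in cell cycle control and DNA damage repair. Read-out: growth inhibition vs vehicle.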

A short description of assay [5]: NCI Yeast Anticancer Drug Screen. Data for the bub3 strain (AID 167). Particulars: S. cerevisiae bub3 mutant strain, hits give high values. A digest of the protocol: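 Growth of a checkpoint-deficient yeast mutant is measured after compound exposure. Values represent inhibition relative to vehicle.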
Assay [6] can be described thus: NCI Yeast Anticancer Drug Screen. Data for the mlh1 rad18 strain (AID 175). The settings on record: S. cerevisiae mlh1 rad18 strain growth inhibition, hits give high values. A digest of the protocol: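 A repair-deficient yeast strain is exposed to test compound, and growth is scored relative to vehicle-treated controls.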
The mark [7] stands for this setting: at 5.0 µM (retest, dose inferred, filed as 0.5).
Where [8] appears, read: at 50.0 µM (retest, dose inferred, filed as 5.0).

With `COC1=C(/C(=N/Nc2ccc([N+](=O)[O-])cc2[N+](=O)[O-])c2ccccc2)COC1=O`, the growth inhibition in assay [1] (setting [7]) was -2%; in assay [1] (setting [8]), -6%; in assay [1] (at 50.0 µM), 17.1%; in assay [2] (setting [7]) it was 0%; in assay [2] (setting [8]), -4%; in assay [2] (at 50.0 µM) it was 9.25%. The growth inhibition in assay [3] (setting [7]) was -3%; in assay [3] (setting [8]), -7%; in assay [3] (at 50.0 µM), -8.25%; in assay [4] (setting [7]), 4%; in assay [4] (setting [8]), 15%; in assay [4] (at 50.0 µM) it was 4.15%. The growth inhibition was 3% in assay [5] (setting [7]); -3% in assay [5] (setting [8]); 93.3% (active) in assay [5] (at 50.0 µM); 3% in assay [6] (setting [7]); -6% in assay [6] (setting [8]); 4.9% in assay [6] (at 50.0 µM).
Turning to `Cc1cc(N=NC(N)=S)c2ccccc2c1O`, the growth inhibition in assay [1] (setting [7]) was 4%; in assay [1] (setting [8]), 22%; in assay [1] (at 50.0 µM), 76.2% (active); in assay [2] (setting [7]), -3%; in assay [2] (setting [8]) it was 1%; in assay [2] (at 50.0 µM), 24.9%. Besides, the growth inhibition in assay [3] (setting [7]) is -5%; in assay [3] (setting [8]), 16%; in assay [3] (at 50.0 µM), 6.7%; in assay [4] (setting [7]) it was -2%; in assay [4] (setting [8]), -23%; in assay [4] (at 50.0 µM), -22.1%. In addition, the growth inhibition is 2% in assay [5] (setting [7]); 15% in assay [5] (setting [8]); 37.2% in assay [5] (at 50.0 µM); -40% in assay [6] (setting [7]); -1% in assay [6] (setting [8]); 53.8% in assay [6] (at 50.0 µM).
Regarding `O=C1OC(c2cccc(Cl)c2)=N/C1=C\C=C/c1ccccc1`, the growth inhibition was -3% in assay [1] (setting [7]); -10% in assay [1] (setting [8]); 14.1% in assay [1] (at 50.0 µM); -27% in assay [2] (setting [7]); -15% in assay [2] (setting [8]); -7.9% in assay [2] (at 50.0 µM). Moreover, the growth inhibition in assay [3] (setting [7]) is -8%; in assay [3] (setting [8]), 1%; in assay [3] (at 50.0 µM) it was 17.6%; in assay [4] (setting [7]), 19%; in assay [4] (setting [8]) it was 21%; in assay [4] (at 50.0 µM), 11.8%. Moreover, the growth inhibition in assay [5] (setting [7]) is -1%; in assay [5] (setting [8]), -10%; in assay [5] (at 50.0 µM), 11.9%; in assay [6] (setting [7]), -16%; in assay [6] (setting [8]) it was -39%; in assay [6] (at 50.0 µM), 3.9%.
On to `CCN(CC)Cc1cc(Nc2c3ccccc3nc3c4ccccc4n(C)c23)ccc1O`, for which the growth inhibition in assay [1] (setting [7]) was 0%; in assay [1] (setting [8]) it was 23%; in assay [1] (at 50.0 µM), 74.2% (active); in assay [2] (setting [7]), 2%; in assay [2] (setting [8]) it was -4%; in assay [2] (at 50.0 µM), 16.2%. The growth inhibition in assay [3] (setting [7]) is -10%; in assay [3] (setting [8]), 9%; in assay [3] (at 50.0 µM), 30.2%; in assay [4] (setting [7]), 0%; in assay [4] (setting [8]), 0%; in assay [4] (at 50.0 µM) it was -1.6%. Besides, the growth inhibition in assay [5] (setting [7]) was -6%; in assay [5] (setting [8]), 13%; in assay [5] (at 50.0 µM), 55.3%; in assay [6] (setting [7]), -10%; in assay [6] (setting [8]) it was 0%; in assay [6] (at 50.0 µM) it was 42.9%.
For the compound `c1ccc2c(CCc3ccncc3)c[nH]c2c1`, the growth inhibition in assay [1] (setting [7]) was 2%; in assay [1] (setting [8]) it was 78% (active); in assay [1] (at 50.0 µM) it was 46.8%; in assay [2] (setting [7]), -4%; in assay [2] (setting [8]), 59%; in assay [2] (at 50.0 µM) it was 45.1%. In addition, the growth inhibition in assay [3] (setting [7]) was 11%; in assay [3] (setting [8]), 82% (active); in assay [3] (at 50.0 µM) it was 50.1%; in assay [4] (setting [7]), -13%; in assay [4] (setting [8]), 69%; in assay [4] (at 50.0 µM), 6.25%. Further, the growth inhibition in assay [5] (setting [7]) is -10%; in assay [5] (setting [8]), 75% (active); in assay [5] (at 50.0 µM), 4.8%; in assay [6] (setting [7]), -13%; in assay [6] (setting [8]) it was 65%; in assay [6] (at 50.0 µM), 57.5%.
`O=C(N/C(=C\c1ccc(Cl)cc1)c1nc2ccccc2[nH]1)c1ccccc1`: the growth inhibition is 0% in assay [1] (setting [7]); 96% (active) in assay [1] (setting [8]); 97.3% (active) in assay [1] (at 50.0 µM); -1% in assay [2] (setting [7]); 98% (active) in assay [2] (setting [8]); 97.5% (active) in assay [2] (at 50.0 µM). The growth inhibition in assay [3] (setting [7]) is 10%; in assay [3] (setting [8]), 98% (active); in assay [3] (at 50.0 µM), 96.8% (active); in assay [4] (setting [7]), -1%; in assay [4] (setting [8]) it was 97% (active); in assay [4] (at 50.0 µM), 96.5% (active). Moreover, the growth inhibition in assay [5] (setting [7]) is 13%; in assay [5] (setting [8]) it was 97% (active); in assay [5] (at 50.0 µM), 98.1% (active); in assay [6] (setting [7]), 2%; in assay [6] (setting [8]), 97% (active); in assay [6] (at 50.0 µM), 96.7% (active).
`Clc1ccc(OCCC(Cn2ccnc2)c2ccc(Cl)cc2Cl)c(Cl)c1` (stereo not given): the growth inhibition was 94% (active) in assay [1] (setting [7]); 98% (active) in assay [1] (setting [8]); 66% in assay [1] (at 50.0 µM); 91% (active) in assay [2] (setting [7]); 99% (active) in assay [2] (setting [8]); 55.9% in assay [2] (at 50.0 µM). Moreover, the growth inhibition in assay [3] (setting [7]) was 94% (active); in assay [3] (setting [8]), 98% (active); in assay [3] (at 50.0 µM) it was 58.2%; in assay [4] (setting [7]), 86% (active); in assay [4] (setting [8]), 97% (active); in assay [4] (at 50.0 µM), 64%. Also, the growth inhibition in assay [5] (setting [7]) was 93% (active); in assay [5] (setting [8]), 98% (active); in assay [5] (at 50.0 µM), 48.1%; in assay [6] (setting [7]), 90% (active); in assay [6] (setting [8]) it was 98% (active); in assay [6] (at 50.0 µM), 55.7%.
Take `CC(C)c1ccc(C2C3=C(N=C4SCC(=O)N42)C(=O)c2ccccc23)cc1` (stereo not given): the growth inhibition in assay [1] (setting [7]) was 7%; in assay [1] (setting [8]) it was -6%; in assay [1] (at 50.0 µM), 86.7% (active); in assay [2] (setting [7]), -20%; in assay [2] (setting [8]), 3%; in assay [2] (at 50.0 µM), 68.2%. In addition, the growth inhibition in assay [3] (setting [7]) was -6%; in assay [3] (setting [8]), 5%; in assay [3] (at 50.0 µM) it was 89.2% (active); in assay [4] (setting [7]), -31%; in assay [4] (setting [8]) it was 8%; in assay [4] (at 50.0 µM) it was 83% (active). Besides, the growth inhibition in assay [5] (setting [7]) was -41%; in assay [5] (setting [8]), 41%; in assay [5] (at 50.0 µM), 80.3% (active); in assay [6] (setting [7]) it was -39%; in assay [6] (setting [8]), 2%; in assay [6] (at 50.0 µM), 42.2%.
Regarding `Fc1ccc(NC(=S)SCc2ccc(Cl)cc2)c(F)c1`, the growth inhibition in assay [1] (setting [7]) is 19%; in assay [1] (setting [8]), 99% (active); in assay [1] (at 50.0 µM) it was 99.3% (active); in assay [2] (setting [7]), 11%; in assay [2] (setting [8]), 99% (active); in assay [2] (at 50.0 µM), 99.6% (active). The growth inhibition is 13% in assay [3] (setting [7]); 99% (active) in assay [3] (setting [8]); 99.5% (active) in assay [3] (at 50.0 µM); -2% in assay [4] (setting [7]); 99% (active) in assay [4] (setting [8]); 99.4% (active) in assay [4] (at 50.0 µM). For the same compound, the growth inhibition was 19% in assay [5] (setting [7]); 98% (active) in assay [5] (setting [8]); 99.5% (active) in assay [5] (at 50.0 µM); 7% in assay [6] (setting [7]); 98% (active) in assay [6] (setting [8]); 99.5% (active) in assay [6] (at 50.0 µM).
For `C[N+]1(C)CCN(CCCN2c3ccccc3Sc3ccccc32)CC1`, the growth inhibition in assay [1] (setting [7]) is 0%; in assay [1] (setting [8]), 54%; in assay [1] (at 50.0 µM), 42.1%; in assay [2] (setting [7]), 8%; in assay [2] (setting [8]) it was 22%; in assay [2] (at 50.0 µM), 14.3%. Also, the growth inhibition in assay [3] (setting [7]) is -222%; in assay [3] (setting [8]) it was 66%; in assay [3] (at 50.0 µM) it was 66.9%; in assay [4] (setting [7]), 4%; in assay [4] (setting [8]) it was 15%; in assay [4] (at 50.0 µM) it was 25.7%. Besides, the growth inhibition in assay [5] (setting [7]) was 5%; in assay [5] (setting [8]), 26%; in assay [5] (at 50.0 µM), 10.9%; in assay [6] (setting [7]) it was -5%; in assay [6] (setting [8]) it was 76% (active); in assay [6] (at 50.0 µM), 56.9%.
